GPR32 ag – qHTS for Agonists of Human Resolvin D1 Receptor DRV1. Probable G-protein coupled receptor 32 (Homo sapiens), O75388. CHO-K1 GPR32 beta-arrestin PathHunter luminescence, 90 min; zero percent set by DMSO-only wells. activation, % at 76.9 µM. actives 2.5% (n = 48,000). AID 1346428, 2018;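 active = activation of at least 60% and not above a set upper limit, about 1 call in 100 departs from these limits; inconclusive = activation of 40% to 60%, or above that upper limit; inactive = activation under 40%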; also: 0% is about no effect
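Luminescent readout of beta-Gal complementation quantifies ligand-induced beta-arrestin association with GPR32 in CHO-K1 cells; 90 min compound incubation at 37 °C, detection 1 h at room temperature.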
GALC G270D up – A Novel Cell-Based Assay to Identify Small Molecules for B -Galactocerebrosidase | P54803 | 145M-Twi-hGALC-G270D cells (Twitcher mouse brain line with human GALC G270D), HMU-beta-Gal fluorescence, 48 h | Potency, µM (series often up to 57.5 µM), hits mostly activators | actives 0.1% (n = 45,000); also: potency is read from the fitted curve at half-maximal effect; 0% is about no effect; nearly all actives have a fitted effect of over 65% in size
Target sequence (P54803 whole entry G286D): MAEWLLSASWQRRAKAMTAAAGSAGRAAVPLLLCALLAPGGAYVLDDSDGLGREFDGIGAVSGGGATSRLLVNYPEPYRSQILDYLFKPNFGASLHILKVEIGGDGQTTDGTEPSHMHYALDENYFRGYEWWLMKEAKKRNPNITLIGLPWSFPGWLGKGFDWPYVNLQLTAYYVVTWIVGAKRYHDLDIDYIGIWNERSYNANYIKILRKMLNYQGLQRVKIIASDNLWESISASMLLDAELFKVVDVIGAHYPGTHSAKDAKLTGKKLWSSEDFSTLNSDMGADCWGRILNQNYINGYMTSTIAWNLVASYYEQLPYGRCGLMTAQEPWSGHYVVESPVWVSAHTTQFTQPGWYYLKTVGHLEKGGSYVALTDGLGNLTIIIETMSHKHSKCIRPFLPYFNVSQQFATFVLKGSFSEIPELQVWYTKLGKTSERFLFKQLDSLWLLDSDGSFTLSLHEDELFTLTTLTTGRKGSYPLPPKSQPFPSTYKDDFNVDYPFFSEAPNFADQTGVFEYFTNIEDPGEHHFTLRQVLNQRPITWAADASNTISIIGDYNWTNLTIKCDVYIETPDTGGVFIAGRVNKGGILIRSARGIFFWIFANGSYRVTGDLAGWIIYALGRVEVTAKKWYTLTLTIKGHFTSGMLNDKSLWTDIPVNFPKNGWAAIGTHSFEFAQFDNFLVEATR
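Brain-derived Twitcher mouse 145M-Twi cells stably expressing human GALC-G270D or wild-type GALC, treated live, then residual GALC activity read by fluorescence of HMU-b-Gal substrate (0.1 mM final) in citrate-phosphate buffer pH 5.2 with sodium taurocholate. Signal increase indicates enhancement.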
SKOV3 invasion – Primary qHTS assay for Inhibitors of ovarian cancer metastasis using an organotypic tumor microenvironment (TME) model. Potency, µM (series often up to 45.8 µM), for the others: top-dose activity change, negative = inhibition, actives largely listed as inhibitors. SKOV3ip1-GFP adhesion/invasion on 3D omental model, fluorescence. actives 0.1% (n = 46,000). AID 1963576, 2024;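 also: potency is read from the fitted curve at half-maximal effect; plate controls were DMSO wells for no effect and tomatine positive control wells for full effect; nearly all actives have a fitted effect of over 65% in size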
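Primary human omental fibroblast/mesothelial 3D culture pre-formed 48 h. SKOV3ip1-GFP cells added with compounds (0.36-46 umol/L), incubated 2 h RT/16 h 37 C, fixed; GFP cells quantified at 488/509 nm.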
FH mod – Identification of activators of human fumarate hydratase by quantitative high-throughput screening; Fumarate hydratase, mitochondrial (Homo sapiens), P07954; FH coupled MDH/diaphorase resazurin fluorescence, 15 min; Potency, µM (doses to about 79.9 µM), for inactives: at the highest dose activity change, negative = inhibition, most hits filed as inhibitors; actives 0.22% (n = 54,000); AID 1347055, 2019; also: potency is read from the fitted curve at half-maximal effect; % is scaled to controls: 0 for no effect and ±100 for the full control effect; the screen sought activators but most active calls are inhibition curves; nearly all actives have a fitted effect of over 45% in size
An asterisk follows results filed as active; i = inactive; ? = inconclusive; · = no result given; ! = not confirmed by another sample; [ ] = another dose, or the depositor's remark. Compounds with a hit are over-represented: about 2.9% of the library has one in this group of screens. Unless noted, calls follow the shape of the dose curve; as a rule, active = well fitted curve in the direction sought with a large enough effect; inconclusive = small, poorly fitted or top-dose-only effect, or another doubt; inactive = no such curve, though single readings can be large; an effect the other way counts as inactive or inconclusive.

SMILES | GPR32 ag | GALC G270D up | SKOV3 invasion | FH mod
CC(C)(C)C(=O)Nc1ccc2nc(SCc3ccccc3)sc2c1 | 120* | i | i | -13%
CC[C@@H](C)[C@H]1C(=O)O[C@H](C(C)C)C(=O)N(C)[C@@H](C(C)C)C(=O)O[C@H](C(C)C)C(=O)N(C)[C@@H](C(C)C)C(=O)O[C@H](CC(C)C)C(=O)N1C | · | · | · | 1%[20.6 µM]
COc1ccc(C(=O)NCC(c2cccnc2)N2CCN(c3ccccc3)CC2)cc1 (configuration not stated) | 5 | i | 7% | 0%
C=C1CCC2C(C)(CO[C@@H]3O[C@H](CO)[C@@H](O)[C@H](O)[C@H]3O)C(O)CCC2(C)C1C(=O)CC1=CCOC1=O (some centres not stated) | · | · | · | 0%[53.3 µM]
CCOC(=O)CCNc1cc(N2CCc3ccccc3CC2)nc(-c2cccnc2)n1 | · | · | · | 0%
COc1ccc(Cn2ccc3nc(C)c(C(=O)NCc4ccc(C)cc4)cc3c2=O)cc1 | 41 | i | -2% | 2%
CCOc1ccc(C(=O)NCCc2csc(-c3cccc(F)c3)n2)cc1OCC | 3 | i | -4% | -10%
C=C(C)[C@@H]1CC[C@]2(C(=O)O)CC[C@]3(C)C(CCC4[C@]5(C)C(CC[C@]43C)C(C)(C)[C@@H](O)[C@@H]5C(=O)O)C12 (some centres not stated) | · | · | · | 3%[53.3 µM]
Cc1[nH]c2ccccc2c1C1(O)C(=O)N(Cc2ccccc2Cl)c2ccccc21 (configuration not stated) | 105* | i | ? | ?
CCc1ccc(NC(=O)C2CCN(c3ccc(Sc4ccc(C)cc4)nn3)CC2)cc1 | 19 | i | -2% | -3%
Cc1ccc(-n2ccnc(NCCc3ccccc3)c2=O)cc1C | 16 | i | i | -15%
COc1ccc(CCNC(=O)CSc2cn(CCNC(=O)c3ccc(OC)c(OC)c3)c3ccccc23)cc1OC | 7 | i | i | -16%
CC(C)c1ccc(NS(=O)(=O)c2ccc3nc(-c4ccccc4)[nH]c3c2)cc1 | 110* | i | -2% | -1%
COCCCn1c(=N)c(C(=O)NC2CCCC2)cc2c(=O)n3cccc(C)c3nc21 | -4 | 25µM* | i | 2%
CCCCC#Cc1nc(NC)c2ncn([C@@H]3O[C@H](CO)[C@@H](O)C3O)c2n1 (some centres not stated) | · | · | · | -8%[53.3 µM]
COc1cccc(CNCCSc2nnnn2C)c1OCc1ccc(Cl)cc1 | 116* | i | i | -19%
O=C(O)c1cc(O)c2cccc(O)c2c1O[C@@H]1O[C@H](CO)[C@@H](O)[C@H](O)[C@H]1O | · | · | · | -24%[53.3 µM]
CC(C)=CCC[C@](C)(O)[C@H]1CC[C@]2(C)[C@@H]1[C@H](O)CC1[C@@]3(C)CC[C@H](O)C(C)(C)C3[C@@H](O[C@@H]3O[C@H](CO)[C@@H](O)[C@H](O)[C@H]3O[C@@H]3OC[C@@H](O)[C@H](O)[C@H]3O)C[C@]12C (some centres not stated) | · | · | · | 8%[20.6 µM]
Cc1cccc(C)c1OCC(=O)Nc1nonc1-c1ccc(Br)cc1 | -1 | i | 3% | -18%
Cc1cc(Cl)ccc1OCC(=O)N1CCC(c2nc3ccccc3s2)CC1 | ? | i | i | ?
O=C(C1CC1)N1CCc2cc(Br)cc(S(=O)(=O)Nc3ccc(F)c(F)c3)c21 | 38 | i | 34% | 28µM*
COc1ccc2c(C)c(CCC(=O)NCCc3ccc(OC)c(OC)c3)c(=O)oc2c1 | 68* | · | -10% | ·
Cc1cc(Br)ccc1NC(=O)c1coc(=O)c2ccccc12 | 72* | i | 5% | -4%
O=C(CCNS(=O)(=O)c1ccc2c(c1)CCN2C(=O)C1CC1)N1CCN(c2cccc(Cl)c2)CC1 | 61* | i | i | -11%
Cc1cc(Nc2ncc(Cl)c(Nc3ccccc3S(=O)(=O)C(C)C)n2)c(OC(C)C)cc1C1CCNCC1 | · | · | · | 4%
SMILES | GPR32 ag | GALC G270D up | SKOV3 invasion | FH mod
CCOC(=O)c1ccc(NC(=O)Cn2nc(SC)c(S(=O)(=O)c3ccc(Cl)cc3)c2N)cc1 | 69* | i | -54% | ?
CC(C)CCNc1ncnc2c1cnn2-c1cccc(Cl)c1 | 92* | i | ? | -5%
COc1ccc([C@H]2Cc3cccc(O)c3C(=O)O2)cc1OC | · | · | · | -4%
COc1ccc(NC(=O)C2CCN(c3ccc(Sc4ccc(C)cc4)nn3)CC2)cc1 | 64* | i | -7% | 3%
O=C(CCS(=O)(=O)c1nc(-c2cccs2)cc(C(F)(F)F)n1)Nc1ccc(Br)cc1 | -43 | i | 3.2µM* | 3%
COc1ccccc1CCNC(=O)C(=O)NCC(c1ccco1)S(=O)(=O)c1ccc(C)cc1 (configuration not stated) | -20 | 7.9µM* | -14% | -25%
C=CCC1=C[C@]2(OC)[C@H](C)[C@@H](c3ccc(OC)c(OC)c3)O[C@]2(OC)CC1=O | · | · | · | -3%[53.3 µM]
COc1ccccc1CN[C@H]1CCCN[C@H]1c1ccccc1 | · | · | · | 6%
N#Cc1ccc(O[C@@H]2c3ccccc3C[C@H]2N2CCC[C@@H](N)C2)c(Cl)c1 | · | · | · | 3%
O=C(Nc1cccc(C(=O)Nc2ccc(S(=O)(=O)O)c3cc(S(=O)(=O)O)cc(S(=O)(=O)O)c23)c1)Nc1cccc(C(=O)Nc2ccc(S(=O)(=O)O)c3cc(S(=O)(=O)O)cc(S(=O)(=O)O)c23)c1 | 2 | · | · | 28µM*
CCCSc1nnc2n(-c3ccc(OC)cc3)c(=O)c3c4c(sc3n12)COC(C(C)C)C4 (configuration not stated) | 21 | i | i | -3%
O=C(CSc1nc2cc3ccccc3cc2[nH]1)Nc1ccc(F)cc1 | 65* | i | -8% | -12%
COc1ccc(CCN2CCC(Nc3nc4ccccc4n3Cc3ccc(F)cc3)CC2)cc1 | 95* | i | · | -9%[53.3 µM]
Cc1ccc(CNC(=O)Cn2nc(N3CCN(c4ccccc4)CC3)ccc2=O)cc1 | 32 | i | 8% | 5%
CCc1ccc(NC(=O)CSc2nc3n[nH]c(C)c3c(=N)n2-c2ccccc2C)cc1 | 62* | i | i | -1%
COc1cc(CNc2ccc3[nH]c(=O)[nH]c3c2)cc(Br)c1OCc1ccc(F)cc1 | 19 | i | -7% | ?
Cc1ccc(OCC(O)Cn2c(=N)n(CCN3CCCCC3)c3ccccc32)cc1 (configuration not stated) | -1 | i | 8.9µM* | -6%
COc1ccc(C(=O)NCC(c2cccs2)S(=O)(=O)c2ccc(F)c(C)c2)cc1 (configuration not stated) | 66* | i | -8% | -9%
COc1ccc(CCNC(=O)CCc2c(C)nc3cc(-c4ccccc4)nn3c2C)cc1OC | 70* | i | i | 2%
COc1ccc(S(=O)(=O)Cc2ccc(C(=O)NC3CCCCC3)o2)cc1 | 89* | i | 2% | -7%
COc1ccc(C(=O)N2CCC(c3nc4ccccc4s3)CC2)cc1Cl | 76* | i | -12% | ?
CCOc1ccccc1CNC(=O)C1CCN(c2nnc(C)c3c(C)n(-c4ccc(C)cc4)nc23)CC1 | -8 | i | 7.9µM* | 5%
CCOCCn1ccc2c(OCC(=O)Nc3cccc([N+](=O)[O-])c3)cccc2c1=O | 3 | i | -9% | -26%
C=CCc1ccccc1OCCSc1nc(-c2ccc(C(C)(C)C)cc2)nc2cc(=O)[nH]n12 | -2 | · | ? | ·
